This is one part of a sample in which hits are shown more often than they occur.
SF1 inhibitor = blocks the human nuclear receptor SF-1; Q13285; CHO-K1 Gal4-SF-1 LBD luciferase reporter; inhibition, % at 10 µM; hit rate 0.55% among 65,000; AID 525;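 active means inhibition above the mean inhibition of all tested compounds plus 3 SD, cut at about 48% in these data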;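 further: 0% = SF-1 transfected cells with DMSO and 100% = mock-transfected cells lacking SF-1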
Target sequence (Q13285 whole entry, looked up, the tested form may be a part): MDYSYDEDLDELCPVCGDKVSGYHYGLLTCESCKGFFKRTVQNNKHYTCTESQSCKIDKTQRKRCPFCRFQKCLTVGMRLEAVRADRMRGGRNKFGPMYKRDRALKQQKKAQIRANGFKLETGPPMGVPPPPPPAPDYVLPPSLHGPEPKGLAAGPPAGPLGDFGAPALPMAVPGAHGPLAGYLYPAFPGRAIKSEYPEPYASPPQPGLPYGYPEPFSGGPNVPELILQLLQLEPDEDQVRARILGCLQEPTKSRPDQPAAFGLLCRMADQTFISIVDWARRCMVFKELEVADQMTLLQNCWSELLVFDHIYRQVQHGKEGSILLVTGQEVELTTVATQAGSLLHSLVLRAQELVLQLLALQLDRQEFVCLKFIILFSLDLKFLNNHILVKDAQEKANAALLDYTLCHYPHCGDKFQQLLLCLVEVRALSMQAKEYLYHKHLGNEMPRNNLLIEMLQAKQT
An asterisk follows results filed as active.

SMILES	SF1 inhibitor
COc1cc2c(C#N)c(N3CCN(c4ccccc4OC)CC3)nc(N)c2c(N)n1	73*
Cc1ccc(CNc2nc3ccccc3s2)s1	61*
CCC(C)NS(=O)(=O)c1ccc(NC(=O)c2c(-c3ccccc3)noc2C)cc1 (stereo not given)	-11
CCc1ccc2oc(-c3cc(N)cc(C)c3O)nc2c1	-39
Cc1nnc(NC(=O)NCN2C(=O)C3C4C=CC(C4)C3C2=O)s1 (stereo not given)	7
O=S(=O)(c1ccc2c(c1)C(=NO)c1cc(S(=O)(=O)N3CCCCC3)ccc1-2)N1CCCCC1	96*
CC(=O)c1cccc(S(=O)(=O)N2CCN(c3nc4cc(C)cc(C)c4cc3C#N)CC2)c1	1
COCCCNc1oc(-c2ccccc2F)nc1C#N	-57
COc1ccc2c(c1)CCc1c(C(=O)NCCN3CCOCC3)noc1-2	3
O=S(=O)(c1ccccc1)c1cccc(S(=O)(=O)N2CCCCC2)c1	0
O=C(Cn1c(=O)sc2ccccc21)NCCOc1ccccc1F	-10
COc1ccc(Cl)cc1N(C)C(=O)CCNC(=O)Cn1cnc2ccccc2c1=O	-7
c1ccc(-c2noc(C3CCCCC3)n2)nc1	-56
COc1ccc(N2CCN(C(=O)c3ccc(S(=O)(=O)N4CCOCC4)cc3)CC2)cc1	-13
COc1ccc(N=CC2=C(O)CC(C)(C)CC2=O)cc1	-87
COc1cc(NC(=O)N[C@H](C(=O)O)C(C)C)cc(OC)c1	-17
Cc1cc(C)n2nnnc2c1C#N	-5
Cn1c(=O)c2cn3c(c2n(C)c1=O)C(c1ccccc1)CC(c1ccccc1)=N3 (stereo not given)	-8
C=CCNC(=O)C1CCN(c2nc(C)cc(-c3ccccc3)n2)CC1	-102
CCOC(=O)C1CCCN(C(=O)CCCOc2cc(=O)n(C)c3ccccc23)C1 (stereo not given)	14
N#C/C(C(=O)c1ccccc1)=C1/CCCCCN1	-61
Cc1cc(N2CCN(c3nnnn3-c3ccccc3)CC2)n2ncnc2n1	-6
CSc1nnnn1CCn1nnnc1SC	12
COc1ccc(NC(=O)c2ccco2)c(NC(=O)Cc2cccs2)c1	-7
COc1ccc(C)cc1NC(=O)NC1CCN(Cc2ccccc2)CC1	-1
SMILES	SF1 inhibitor
COc1ccc(CNc2ccc3c(c2)nc(C)n3C)cc1	-79
COCCNC(=O)c1ccc2ccccc2n1	-8
COc1cccc(NC(=O)CN2CCN(c3ccccc3F)CC2)c1	-14
COc1ccccc1C(=O)N1CCN(c2nc3cc(C)c(C)cc3cc2C#N)CC1	-19
Cc1nnc(NC(=O)C2COc3ccccc3O2)s1 (stereo not given)	-52
Cc1cc(C(=O)OCC(=O)N2CCc3ccccc32)c(C)o1	-54
COc1nc(C)nc2c1sc(=S)n2C	-24
O=C(COC(=O)c1ccc(S(=O)(=O)N2CCOCC2)cc1)NC1CCCCCC1	3
CNC(=O)NC(=O)COC(=O)CCCOc1ccc(OC)cc1	9
Nc1nc(N)c2sc3nc4c(cc3c2n1)CCC4	-57
COc1ccc(NC(=O)c2cc3ccccc3o2)cc1	-54
CCN1C(=O)CC(C(=O)NC)SC1=Nc1cc(Cl)c(O)c(Cl)c1 (stereo not given)	10
COc1ccccc1N1CCN(C(=O)c2ccc(S(=O)(=O)N3CCCC3)cc2)CC1	-10
O=C(COc1ccc(F)cc1Br)N1CCc2ccccc21	-51
O=C(CCN1C(=O)c2ccccc2C1=O)OCn1nnc2ccccc2c1=O	4
C=CCNC(=O)CN(c1ccc(F)cc1)S(=O)(=O)c1ccc(OC)cc1	2
CCOC(=O)C1CCCN(c2ncnc3c2cnn3-c2ccc(OC)cc2)C1 (stereo not given)	-58
O=c1c2ccccc2cnn1-c1nc2ccccc2s1	90*
COc1ccc(C2CC(C(F)(F)F)n3nc(C(=O)NCc4cn(C)nc4C)c(Cl)c3N2)cc1 (stereo not given)	20
COc1ccc(-n2nc(C(=O)NCc3ccco3)c3c4ccccc4n(C)c3c2=O)cc1	26
O=c1c2ccccc2nc2sc3ccccc3n12	-57
O=c1cc(N2CCN(c3ccccc3)CC2)[nH]c(=O)n1C1CCCCC1	52*
Cc1c(C(=O)N2CCCC2)oc2c1-c1[nH]ncc1CC2	7
COc1ccc(OCc2cccc(C(=O)O)c2)cc1	94*
Cc1cccc(-n2ncc3c(NCCCO)ncnc32)c1	-67
SMILES	SF1 inhibitor
COc1ccc(CNC(=O)C2CC(=O)N(c3ccc(OCC(=O)N4C(C)CCCC4C)cc3)C2)cc1 (stereo not given)	15
CCNc1nc2c(c(=O)n(C)c(=O)n2C)n1Cc1ccc(Cl)cc1	54*
COc1cccc(-c2nnc(SCC(=O)OC(C)C)n2N)c1	8
CC1CCN(c2nc3ccc(C(=O)O)cc3s2)CC1	94*
CC(=O)Nc1ccc(-n2c(C)c(C(C)=O)c(C(C)=O)c2C)cc1	16
O=C(Nc1ccc2oc(-c3ccccc3)nc2c1)c1cccnc1	-71
O=C1CC(CCC(=O)NC2CC2)c2ccccc2N1 (stereo not given)	2
Nc1nonc1C(=O)NCCNCc1cc(Br)ccc1OCc1ccc(F)cc1	57*
O=C(CN(CC1CCCO1)C(=O)CCC(=O)Nc1ccccn1)NCC1CCCO1 (stereo not given)	0
CCN1C(=O)/C(=C2/Sc3ccc(OC)cc3N2C)SC1=Nc1cccc(O)c1	51*
COc1ccc(C2=NOC(C(=O)NCCCN3CCOCC3)C2)cc1 (stereo not given)	-12
Cc1ccc2nc(-c3ccccc3)cn2c1	89*
O=C1CCN(Cc2nnnn2CC2CCCO2)c2ccccc2N1 (stereo not given)	3
O=C(NCCN1CCCCCC1)C1CCC(CNS(=O)(=O)c2cccc3cccnc23)CC1 (stereo not given)	-3
CCCCOc1ccccc1NC(=O)Cn1c(-c2nonc2N)nc2ccccc21	67*
CCn1c2ccccc2c2cc(Nc3cc(C)nc4ncnn34)ccc21	70*
ONC(=Nc1ccccc1)C(=Nc1ccccc1)NO	7
CN(C)CCCOC(=O)c1ccc(Br)cc1	4
Cc1nnc(N2CCOCC2)c2ccccc12	-2
O=C1c2ccccc2C(=O)N1CCN1CCc2ccccc21	-52
CCOC(=O)N1CCC(C(=O)Nc2ccc(OCC)cc2)CC1	-17
Cc1cccc(Cn2c(N3CCCCC3C)nc3c2c(=O)[nH]c(=O)n3C)c1 (stereo not given)	6
C=C(C)CSc1nnc([C@H](CCSC)NC(=O)OC(C)(C)C)o1	-8
O=C(C1CCCN(S(=O)(=O)c2ccccc2)C1)N1CCCc2ccccc21 (stereo not given)	5
CC(=O)Nc1cccc(NC(=O)c2cc3ccccc3o2)c1	-87
SMILES	SF1 inhibitor
Cc1nnc(SCCN2CCOCC2)n1C	-13
COc1cc(OC)cc(-c2cc3nc(C)c(CCC(=O)O)c(C)n3n2)c1	79*
Cc1ccccc1-n1c(=O)cc(N2CCCCCC2)[nH]c1=O	-7
N#Cc1c(N2CCCC2)nc(N)c2c(N)nc(N3CCCC3)cc12	-50
Cc1ccc2[nH]c3c(N4CCCCCC4)ncnc3c2c1	74*
CN1CCN(C2=C(Cl)C(=O)N(c3cccc(Cl)c3)C2=O)CC1	15
COc1ccc(CCNc2c(C)c(C)nc3ncnn23)cc1	81*
c1ccc(Cn2nnnc2CN2CCCC2)cc1	-4

Screens from PubChem BioAssay.
